Measured values as given in PubChem BioAssay AID624416 (The Scripps Research Institute Molecular Screening Center, 2012).
In all, about 360,000 compounds went through this assay and about 1,500 (0.42%) were called active. Cut-off read from the data, not from the text of the source: active = inhibition above about 8.5%; inactive = the rest. What follows is part of a selection rich in actives, with near analogues and random picks from the rest.

test system: HIV-1 gp120 / PG9 antibody interaction; assay: small molecules engaging PG9 antibody – biochemical, TR-FRET, primary screen (AID 624416); settings: TR-FRET gp120-PG9 antibody binding; at 6.7 µM; active compounds read high

inhibition, inactive:
C=CCn1c(SCC(=O)Nc2ccc(NC(C)=O)cc2)nc2sc(C)c(C)c2c1=O 1.19%
O=C(COC(=O)c1cc2c(s1)CCCC2)NCc1ccccc1Cl -0.89%
CCOC(=O)Cn1c2c(n(-c3ccc(F)cc3)c1=O)C=C(c1ccccc1)[C@@H](C)C(C(=O)N(C)C1CCCCC1)=C2 1.82%
C=CCn1c(CCNC(=O)c2cccs2)n[nH]c1=S -0.83%
Cc1cc(Br)cn2c(Cc3ccccc3C(F)(F)F)c(-c3ccc(C#N)cc3)nc12 0.29%
Cc1ccc(-n2ncc3c2ncn2nc(-c4ccco4)nc32)c(C)c1 1.54%
O=C(COC(=O)c1cccc(Cl)c1)Nc1ccc2[nH]c(=O)[nH]c2c1 0.75%
N#CC1=C(N)Oc2[nH]c(=S)[nH]c(=O)c2C12C(=O)Nc1ccccc12 (centres undefined) -2.89%
O=C(C(=O)N1CCC(CNC(=O)c2cccnc2Cl)CC1)c1cccs1 -0.43%
O=C(Nc1c(Cl)c(C2CC2)nn1-c1ccccc1)C(Cl)(Cl)Cl 0.67%
COc1cccc(CNC(=O)[C@H]2CCCN2C(=O)[C@H]2CCCN2C(=O)C2CCCCC2)c1 1.65%
COc1cccc(CC(=O)N2CCN(C(=O)C(=O)c3cccc(C(F)(F)F)c3)CC2)c1 0.18%
C=CCN=C1NC(c2ccccc2)C(C(=O)OC)=C(C)N1Cc1ccc(C(F)(F)F)cc1 (centres undefined) -0.19%
Cc1nc2nc(SCC(=O)Nc3cccc(F)c3)[nH]c2cc1Br -0.51%
NS(=O)(=O)c1ccc2nc(NC(=O)CS(=O)(=O)c3ccc(F)cc3)sc2c1 -0.8%
N#Cc1cccc(C(=O)NCC2CCN(C(=O)C(=O)c3cc4ccccc4o3)CC2)c1 -0.57%
Cc1ccccc1OCC(=O)Nc1nc(C)c(C(=O)N(C)C)s1 0.64%
CCOC(=O)CNC(=O)N(C)[C@H]1C[C@H]2c3[nH]c4c(-c5ccc6c(c5)OCO6)cccc4c3CCN2C(=O)[C@H]1[C@H](C)O -0.88%
Nc1[nH]c(C(=O)c2ccccc2)c(-c2ccc(Cl)cc2Cl)c1C(=O)c1ccccc1 0.83%
COC(=O)Cc1nnn2c1[C@H](C)[C@H](c1ccccc1Br)OCC2 1.33%
COc1ccc(CCNC(=O)COC(=O)c2cnc(Cl)c(Cl)c2)cc1 -0.95%
O=C(N[C@H](C(=O)N1CCC[C@H]1C(=O)NCCc1ccccc1Cl)c1ccccc1)c1ccccc1 1.57%
COC(=O)[C@]12C[C@H](CC(=O)NCc3cccc(C(F)(F)F)c3)C(=O)N(Cc3ccc4c(c3)OCO4)C1=C[C@H](COCc1ccccc1)O[C@@H]2C -1.16%
C[C@H](CO)N1C[C@H](C)[C@@H](CN(C)C(=O)Nc2ccccc2F)OCc2cn(nn2)CCCC1=O 0.59%
CCCN1C(=O)c2[nH]nc(-c3ccccc3)c2C1c1ccccc1 (centres undefined) -1.03%
CC(C)c1ccc(S(=O)(=O)N2CCN(C(=O)CN3C(=O)NC(C)(c4ccccc4)C3=O)CC2)cc1 (centres undefined) -0.6%
c1ccc(Cc2ccc(OCCn3ccnc3)cc2)cc1 -0.66%
O=c1[nH]c(-c2ccccc2)cn1C1CCN(Cc2ccc(-c3nc4ccc(F)cc4nc3-c3ccccc3)cc2)CC1 1.31%
FC(F)(F)c1nc(-c2ccccc2)ncc1-c1nnnn1-c1ccccc1 -0.69%
O=S1(=O)c2c(cccc2N2CCCC2)O[C@H](COCc2ccccc2)CN1C1CC1 -1.25%
Cc1cc2c(nc1C)CCCN2C -1.95%
O=S1(=O)c2ccc(Br)cc2-n2nncc2CN1Cc1cccc(Cl)c1 1.6%
COC(=O)[C@H](CC(C)C)NS(=O)(=O)c1c(F)cccc1F -2.8%
COC(=O)c1cc2c(c3c4ccccc4n(S(=O)(=O)c4cccc(C)c4)c13)C(=O)N(Cc1ccccc1)C2 0.57%
CCOC(=O)N1CCN(S(=O)(=O)c2ccc(-n3cnnn3)cc2)CC1 -0.23%
COc1cc(OC)cc(C(=O)NCCSCc2ccc(Cl)cc2)c1 -1.65%
COC(=O)c1cc2c(c3c4cc(F)ccc4n(S(=O)(=O)c4ccccc4)c13)C(=O)N(Cc1ccccc1OC)C2 0.8%
COC(=O)[C@]12C[C@H](CC(=O)NCCC(C)C)C(=O)N(CCc3ccc(OC)c(OC)c3)C1=C[C@H](C(C)(C)C)O[C@@H]2C 0.69%
CC(C)C(=O)Nc1cccc(NC(=O)c2ccc([N+](=O)[O-])cc2Cl)c1 -0.82%
COc1ccc(NC(=O)CSc2nnc(Cc3ccccc3)c(=O)n2N)cc1 -0.48%
CCn1c(CNC(=O)c2ccco2)nnc1SCC(=O)Nc1cccc(F)c1 -1.17%
CCOC(=O)C1=C(C(=O)OCC)C2N(Cc3ccc(C#N)cc3)c3ccccc3[C@@]23C[C@@H](C(=O)OC)N(S(=O)(=O)c2ccc(F)cc2)C3=N1 (some centres undefined) -0.21%
COCCCN1C(=O)C(=O)/C(=C(/O)c2ccc3c(c2)CC(C)O3)C1c1cccnc1 (centres undefined) 3.22%

inhibition, active:
O=C(O)CCC(=O)Nc1nc2ccc([N+](=O)[O-])cc2s1 9.53%
COC(=O)c1ccc(NC(=S)Nc2cccc(C)n2)cc1 17.4%
C=CCn1c(=NC(=O)c2ccc(S(=O)(=O)N3CCCC3)cc2)sc2cc(NC(C)=O)ccc21 13%
O=C1COc2ccc(C(=O)COC(=O)c3ccccc3Cl)cc2N1 28.2%
COCCCNc1nc2c(-c3cccc(C)c3)nnn2c2ccc(Cl)cc12 10.3%
O=C(NCc1ccc(Cl)cc1)c1cc2c(nc3sccn32)s1 28.4%
CCn1nnc2cc(C(=O)Nc3ccc(C(=O)OC(C)C)cc3)ccc21 20.3%
N#Cc1ccccc1NC(=O)c1cccc(COc2ccc(Cl)cc2Cl)c1 19.9%
CC(C)OCCCNC(=O)c1cc(Sc2ccc(F)cc2)nc2ccccc12 17.2%
C=CCOc1cccc(C2C(C(=O)c3ccc(C)o3)=C(O)C(=O)N2CCCn2ccnc2)c1 (centres undefined) 11.1%
CCOc1ccc(C(=O)COC(=O)c2ccc(-n3cnnn3)cc2)cc1 11.4%
